Measurements as given in PubChem BioAssay (NCI).
The panel holds about 79,000 compounds, 15% with a hit somewhere; the sample as a whole holds those more often. Calls of active or inactive are those of the source. No stated cut-off is given here; in the data, active means growth inhibition above about 70%; inactive means the rest.

How the values were obtained:
[1] = NCI Yeast Anticancer Drug Screen. Data for the mlh1 strain (AID 171);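 further: 0% = growth of vehicle-treated control cultures of the same strain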; settings: S. cerevisiae mlh1 strain growth inhibition, active compounds read high
In short: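 Inhibition values reflect reduced yeast growth in the presence of compound, referenced to vehicle controls, using a strain chosen for its alteration in DNA repair or cell cycle control.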

[2] = NCI Yeast Anticancer Drug Screen. Data for the sgs1 strain (AID 173);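 further: 0% = growth of vehicle-only control cultures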; settings: S. cerevisiae sgs1 mutant, active compounds read high
In short: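 Vehicle-treated cultures served as reference for growth inhibition of a yeast strain altered in DNA damage repair or cell cycle control after compound exposure.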

[3] = NCI Yeast Anticancer Drug Screen. Data for the mlh1 rad18 strain (AID 175); settings: S. cerevisiae mlh1 rad18 strain growth inhibition, active compounds read high
In short: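 Inhibition values reflect reduced growth of mutant yeast versus vehicle-treated controls following compound exposure; the mutations affect DNA damage repair.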

[4] = NCI Yeast Anticancer Drug Screen. Data for the rad18 strain (AID 177); settings: S. cerevisiae rad18 mutant growth inhibition, active compounds read high
In short: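 Steps: expose repair-mutant yeast to compound; measure growth; express as inhibition relative to vehicle control.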

[5] = NCI Yeast Anticancer Drug Screen. Data for the wt1 strain (AID 149);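 further: 0% = growth of vehicle-treated wt1 cultures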; settings: S. cerevisiae wt1 strain (SPY 50644) growth inhibition, active compounds read high
In short: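 Growth inhibition read against vehicle controls after compound exposure of the wt1 yeast strain.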

[6] = NCI Yeast Anticancer Drug Screen. Data for the rad50EPP+ strain (AID 151);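 further: 0% = growth of vehicle-treated control cultures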; settings: S. cerevisiae rad50 mutant strain, active compounds read high
In short: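 Genetically defined yeast (rad50EPP+, DNA damage repair alteration) is grown with compound, and inhibition of growth is expressed relative to vehicle-treated controls.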

[7] = NCI Yeast Anticancer Drug Screen. Data for the mgt1 strain (AID 153); settings: S. cerevisiae mgt1 mutant growth inhibition, active compounds read high
In short: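 In the mgt1 strain, test compounds were added and growth inhibition was determined relative to vehicle-treated controls.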

[8] = NCI Yeast Anticancer Drug Screen. Data for the rad50 strain (AID 155);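 further: 0% = growth of vehicle-only cultures of the same strain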; settings: S. cerevisiae rad50 strain growth inhibition, active compounds read high
In short: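 Readout: growth inhibition relative to vehicle-treated cultures. Compound exposure was carried out in a genetically defined yeast strain deficient in DNA damage repair.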

[9] = NCI Yeast Anticancer Drug Screen. Data for the mec2-1 strain (AID 157); settings: S. cerevisiae mec2-1 strain, active compounds read high
In short: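 Each compound was tested on mec2-1 yeast, a strain altered in DNA damage repair or cell cycle control. Growth inhibition is reported relative to vehicle.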

[10] = NCI Yeast Anticancer Drug Screen. Data for the rad14 strain (AID 159);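 further: 0% = growth of vehicle-treated control cultures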; settings: S. cerevisiae rad14 strain growth inhibition, active compounds read high
In short: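 Growth inhibition vs vehicle controls; genetically altered yeast strain (DNA damage repair defect) treated with test compounds.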

[11] = NCI Yeast Anticancer Drug Screen. Data for the sgs1 mgt1 strain (AID 161);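 further: 0% = growth of cultures given vehicle only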; settings: S. cerevisiae sgs1 mgt1 strain, active compounds read high
In short: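 Test agents were incubated with a DNA-repair-mutant yeast strain. Growth was then read and compared against vehicle-treated controls.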

[12] = NCI Yeast Anticancer Drug Screen. Data for the CLN2oe strain (AID 163);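 further: 0% = growth of vehicle-only control cultures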; settings: S. cerevisiae CLN2oe strain, active compounds read high
In short: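 First, the altered yeast strain was treated with each compound; second, its growth was measured; finally, inhibition was derived by comparison with vehicle controls.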

[13] = NCI Yeast Anticancer Drug Screen. Data for the cln2 rad14 strain (AID 165);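 further: 0% = growth equal to vehicle treated cultures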; settings: S. cerevisiae cln2 rad14 strain, active compounds read high
In short: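 Test compounds were added to cln2 rad14 yeast cultures; inhibition of growth was then determined by comparison with vehicle treatment.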

[14] = NCI Yeast Anticancer Drug Screen. Data for the bub3 strain (AID 167); settings: S. cerevisiae bub3 mutant strain, active compounds read high
In short: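 Readout: yeast growth inhibition, expressed relative to vehicle-only wells. The test organism is a mutant strain from a panel with lesions in DNA repair or checkpoint genes.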

[15] = NCI Yeast Anticancer Drug Screen. Data for the wt2 strain (AID 169);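 further: 0% = growth of vehicle-treated yeast cultures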; settings: S. cerevisiae wt2 strain growth inhibition, active compounds read high
In short: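 The panel's yeast strains carry defined changes in DNA repair or cell cycle genes. Each strain is grown with compound, and growth loss is scored relative to vehicle.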

[16] = at 5.0 µM (retest, dose inferred, filed as 0.5)
[17] = at 50.0 µM (retest, dose inferred, filed as 5.0)

Measured: growth inhibition

S=C1N(c2ccc(Cl)cc2)C2=C(N=Nc3ccccc3)C(=Nc3ccccc3S2)N1c1ccccn1
active: [1]; at 33.0 µM 94% | [1]; at 100.0 µM 99% | [2]; at 33.0 µM 98% | [2]; at 100.0 µM 99% | [3]; [17] 99% | [3]; at 50.0 µM 99% | [4]; at 33.0 µM 94% | [4]; at 100.0 µM 99%
inactive: [1]; at 1.2 µM 9% | [1]; at 3.7 µM 12% | [1]; at 11.0 µM 29% | [2]; at 1.2 µM 9% | [2]; at 3.7 µM 19% | [2]; at 11.0 µM 52% | [3]; [16] 32% | [4]; at 1.2 µM 9% | [4]; at 3.7 µM 16% | [4]; at 11.0 µM 44%

COc1cccc(/C=C2\S/C(=N/Nc3nc(-c4ccc([N+](=O)[O-])cc4)cs3)NC2=O)c1O
inactive: [5]; at 1.2 µM -78% | [5]; at 3.7 µM 7% | [5]; at 11.0 µM 22% | [5]; at 33.0 µM 42% | [5]; at 100.0 µM 57% | [6]; at 1.2 µM 33% | [6]; at 3.7 µM 63% | [7]; at 1.2 µM 9% | [7]; at 3.7 µM 23% | [7]; at 11.0 µM 39% | [7]; at 33.0 µM 59% | [7]; at 100.0 µM 56% | [8]; at 1.2 µM 2% | [8]; at 3.7 µM 11% | [8]; [16] -1% | [8]; at 11.0 µM 43% | [9]; at 1.2 µM 1% | [9]; at 3.7 µM 12% | [9]; [16] -4% | [9]; at 11.0 µM 39% | [9]; [17] 52% | [10]; at 1.2 µM 0% | [10]; at 3.7 µM 3% | [10]; at 11.0 µM 6% | [10]; at 33.0 µM 20% | [10]; at 100.0 µM 43% | [11]; [16] 0% | [12]; at 1.2 µM 6% | [12]; at 3.7 µM 25% | [12]; at 11.0 µM 63% | [13]; [16] 33% | [14]; at 1.2 µM 7% | [14]; at 3.7 µM 33% | [14]; at 11.0 µM 62% | [15]; at 1.2 µM -2% | [15]; at 3.7 µM 23% | [1]; at 1.2 µM -1% | [1]; at 3.7 µM 6% | [1]; at 11.0 µM 30% | [1]; at 33.0 µM 63% | [2]; at 1.2 µM 5% | [2]; at 3.7 µM 19% | [2]; at 11.0 µM 50% | [3]; [16] 10% | [4]; at 1.2 µM 10% | [4]; at 3.7 µM 25%
active: [6]; at 11.0 µM 89% | [6]; at 33.0 µM 96% | [6]; at 100.0 µM 94% | [8]; at 33.0 µM 73% | [8]; [17] 84% | [8]; at 50.0 µM 97% | [8]; at 100.0 µM 80% | [9]; at 33.0 µM 79% | [9]; at 50.0 µM 94.2% | [9]; at 100.0 µM 83% | [11]; [17] 76% | [11]; at 50.0 µM 95.7% | [12]; at 33.0 µM 90% | [12]; at 100.0 µM 93% | [13]; [17] 85% | [13]; at 50.0 µM 76.7% | [14]; [16] 82% | [14]; at 33.0 µM 90% | [14]; [17] 97% | [14]; at 50.0 µM 97% | [14]; at 100.0 µM 94% | [15]; at 11.0 µM 76% | [15]; at 33.0 µM 94% | [15]; at 100.0 µM 92% | [1]; at 100.0 µM 74% | [2]; at 33.0 µM 77% | [2]; at 100.0 µM 76% | [3]; [17] 89% | [3]; at 50.0 µM 95.3% | [4]; at 11.0 µM 72% | [4]; at 33.0 µM 93% | [4]; at 100.0 µM 92%

c1ccc2c(c1)N=C1CCCC3CCCC123 (centres undefined)
inactive: [5]; at 1.2 µM -2% | [5]; at 3.7 µM 2% | [5]; at 11.0 µM 7% | [5]; at 33.0 µM -1% | [6]; at 1.2 µM -9% | [6]; at 3.7 µM -14% | [6]; at 11.0 µM -11% | [6]; at 33.0 µM 5% | [6]; at 100.0 µM 68% | [7]; at 1.2 µM 1% | [7]; at 3.7 µM 1% | [7]; at 11.0 µM 6% | [7]; at 33.0 µM 21% | [8]; at 1.2 µM -2% | [8]; at 3.7 µM 2% | [8]; [16] -161% | [8]; at 11.0 µM 11% | [8]; at 33.0 µM 32% | [8]; [17] 63% | [9]; at 1.2 µM -2% | [9]; at 3.7 µM 1% | [9]; [16] -46% | [9]; at 11.0 µM -15% | [9]; at 33.0 µM 25% | [9]; [17] 65% | [10]; at 1.2 µM -3% | [10]; at 3.7 µM -7% | [10]; at 11.0 µM 3% | [10]; at 33.0 µM 3% | [11]; [16] -57% | [11]; [17] 60% | [12]; at 1.2 µM -3% | [12]; at 3.7 µM -1% | [12]; at 11.0 µM 4% | [12]; at 33.0 µM 15% | [13]; [16] -67% | [13]; [17] -26% | [13]; at 50.0 µM 23.6% | [14]; at 1.2 µM -2% | [14]; at 3.7 µM 10% | [14]; [16] -50% | [14]; at 11.0 µM 22% | [14]; at 33.0 µM 61% | [14]; [17] 61% | [15]; at 1.2 µM 1% | [15]; at 3.7 µM 2% | [15]; at 11.0 µM 3% | [15]; at 33.0 µM -1% | [1]; at 1.2 µM 6% | [1]; at 3.7 µM 3% | [1]; at 11.0 µM 3% | [1]; at 33.0 µM 3% | [2]; at 1.2 µM -1% | [2]; at 3.7 µM 9% | [2]; at 11.0 µM 12% | [2]; at 33.0 µM 16% | [3]; [16] -133% | [3]; [17] 12% | [4]; at 1.2 µM -2% | [4]; at 3.7 µM -3% | [4]; at 11.0 µM 0% | [4]; at 33.0 µM -6%
active: [5]; at 100.0 µM 97% | [7]; at 100.0 µM 98% | [8]; at 50.0 µM 91% | [8]; at 100.0 µM 98% | [9]; at 50.0 µM 89.6% | [9]; at 100.0 µM 99% | [10]; at 100.0 µM 97% | [11]; at 50.0 µM 83.7% | [12]; at 100.0 µM 98% | [14]; at 50.0 µM 91.4% | [14]; at 100.0 µM 98% | [15]; at 100.0 µM 98% | [1]; at 100.0 µM 97% | [2]; at 100.0 µM 99% | [3]; at 50.0 µM 90.8% | [4]; at 100.0 µM 98%
